Data published in PubChem BioAssay.
Results filed as inconclusive are left out. The source made the active and inactive calls.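 Rule for the calls, unless noted: active = GFP signal, as percent of the solvent control, above the screen mean plus 3 SD, about 149; inconclusive = no reading because the compound's own fluorescence upset strain identification; inactive = the rest.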

Columns and labels:
[1] = yeast TOR pathway RPL19A-GFP modulators, primary screen, cell-based, S. cerevisiae, multiplex flow cytometry (AID 1862; in the data active = percent of DMSO control GFP below about 86%;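 note: lower values mimic rapamycin by blocking the RPL19A rise seen in DMSO cells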); details: S. cerevisiae RPL19A-GFP strain, flow cytometry fluorescence, 3 h; at 10 µM; stronger effect = lower value
[2] = modulators of MEP2-GFP levels in yeast, primary screen, S. cerevisiae, multiplex flow cytometry (AID 1867;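 active = GFP response, as percent of the DMSO control, above the screen-wide mean plus 3 SD, about 139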;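 note: median GFP channel fluorescence of barcode-gated MEP2-GFP cells measured by flow cytometry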); details: S. cerevisiae MEP2-GFP strain, 3 h, at 10 µM, stronger effect = higher value, 100% means same as DMSO wells
[3] = modulators of CIT2-GFP expression in yeast, primary screen, S. cerevisiae, GFP fusion, multiplex flow cytometry (AID 1870;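 active = percent response above a set limit, the screen-wide mean plus 3 SD, cut at about 130% in these data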;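 note: barcoded CIT2-GFP strain pooled with four other GFP strains with rapamycin as positive control; median GFP fluorescence per well over plate mean of DMSO wells so 100% = DMSO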); details: 3 h, at 10 µM, stronger effect = higher value
[4] = modulators of LAP4-GFP expression in yeast, primary screen, S. cerevisiae, multiplex flow cytometry (AID 1873); details: 3 h, at 10 µM, stronger effect = higher value
[5] = modulators of AGP1-GFP expression in yeast TOR pathway, primary screen, cell-based, multiplex flow cytometry, S. cerevisiae (AID 1887;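 active = GFP signal above the screen-wide mean plus 3 SD, that is over about 124.5% of the solvent control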;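 note: AGP1-GFP fusion strain of S. cerevisiae within a five-strain barcoded multiplex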); details: 3 h, at 10 µM, stronger effect = higher value
[6] = inhibitors of CD8+ T cell-vesicle binding, pilot screen, LFA-1/ICAM-1 modulator project, MLPCN validation set, flow cytometry (AID 2523;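 active = response below a set limit, under 55% cells CD8-positive and vesicle-bound, and CD8 cells' 90th-percentile brightness under 279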;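 for vesicle binding response: mean PE anti-B7-1 fluorescence of CD8+ cells relative to row control; 100% = QL9-loaded vesicles with DMSO vehicle in the same plate row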); details: 2C mouse CD8+ T cells, at 7 µM, stronger effect = lower value; double positive events: measured here: CD8+/vesicle+ event percentage
[7] = target: Integrin beta-1 (Homo sapiens) + Integrin alpha-4 (Homo sapiens) (UniProt P13612+P05556); assay: inhibition of HUTS-21 binding to VLA-4, pilot screen, VLA-4 allosteric modulator project, U937 cells, HUTS-21 mAb, flow cytometry, validation set (AID 2674;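 active = inhibition above 50%, about 3 SD of the validation set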;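 note: antibody binding induced by the VLA-4 ligand LDV present at three times its Kd; 0% = LDV ligand with antibody and no compound and 100% = antibody without LDV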); details: HUTS-21 LIBS mAb binding, at 6.7 µM, stronger effect = higher value, binding induced by LDV ligand
[8] = superoxide lowering in aged yeast cells, pilot screen, validation compound set (AID 2706;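 active = superoxide response below 65% of plate, a cut near 3 SD across the whole screen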;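 note: yeast exposed to compound for one week at 30 degrees C before staining; 100% = mean of all compound wells on the same plate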); details: S. cerevisiae aging, superoxide DHE fluorescence; at 10 µM, stronger effect = lower value
[9] = target: Beta-adrenergic receptor kinase 1 (Homo sapiens) (UniProt P25098); assay: GRK2 binders displacing RNA aptamer, biochemical, validation, human GRK2, bead flow cytometry (AID 488806;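 active = aptamer binding inhibition above 30%, about 3 SD of noise from non-fluorescent compounds; inactive = inhibition at or below 30%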); details: bead-bound GRK2, FAM-aptamer displacement, at 10 µM, stronger effect = higher value
[10] = target: AP-2 complex subunit beta (Homo sapiens) (UniProt P63010); assay: inhibitors of arrestin peptide binding to AP2, pilot screen, biochemical, validation set, GST-AP2 beads, flow cytometry (AID 504541;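 active = inhibition above 54%, about 3 SD of non-fluorescent compounds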;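 note: AP2 carries R879A mutation and is captured from E. coli lysate; bead-bound FITC arrestin peptide fluorescence measuring arrestin peptide binding to AP2; 0% = DMSO wells and 100% = excess unlabeled arrestin peptide control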); details: FITC arrestin peptide, at 10 µM, stronger effect = higher value, AP2 beta2 appendage fragment, R879A mutant
[11] = yeast V-ATPase proton transport modulators, S. cerevisiae, pHLuorin, HTS validation (AID 504600; in the data active = response above about 15%;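 note: plate controls were DMSO for no effect and reference compound for full effect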); details: S. cerevisiae pHLuorin cytosolic pH, at 10 µM, stronger effect = higher value
[12] = tested on: anti-desmoglein-3 scFv antibody binding to human DSG3; assay: inhibitors of anti-DSG3 scFv binding to DSG3, pilot screen, biochemical, validation compound set, bead-based, flow cytometry (AID 588368;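 active = binding below the plate cutoff, the plate median minus 3 SD, with a reading above zero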;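 note: signal is the median channel fluorescence of bead-bound GFP antibody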); details: Protein G beads, DSG3-Fc, scFv-GFP binding, at 10 µM, stronger effect = lower value
[13] = inhibitors of fungal efflux pumps CDR1, CDR2, MDR1, pilot screen, validation compound set, multiplex, phenotypic (AID 588506;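 active = efflux inhibition above 0.42, the validation set average plus 4 SD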;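 note: Nile Red retained in cells so higher fluorescence means more efflux inhibition; 0 = negative control wells and 1 = enniatin B 25 µM full block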); details: S. cerevisiae pump-expressing triplex, Nile Red efflux flow cytometry; at 10 µM; stronger effect = higher value; the pumps come from Candida albicans
[14] = target: ATP-binding cassette sub-family B member 6 (Homo sapiens) (UniProt Q9NP58); assay: ABCB6 transporter inhibitors, pilot screen, K562-ABCB6 cells, flow cytometry, validation set (AID 588550;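 active = inhibition above the screen-wide mean plus 3 SD, about 51%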;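 note: 0% = DMSO wells and 100% = benzethonium chloride 70 µM positive control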); details: K562-ABCB6 porphyrin accumulation, 1 h, at 10 µM, stronger effect = higher value
[15] = promoters of myeloid differentiation in arrested cells, primary screen, cell-based, GFP/MAC1 double positive, flow cytometry, validation set (AID 588685;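 active = differentiation response of at least 50%, scaled between solvent and reference control, from cells with both markers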;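 note: compound exposure lasts four days before antibody staining and flow analysis; 0% = DMSO wells and 100% = 5 µM fulvestrant positive control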); details: ER-HoxA9 marrow cells, stronger effect = higher value, normalized: vehicle 0, fulvestrant 100
[16] = target: Beta-2 adrenergic receptor (Homo sapiens) (UniProt P07550); assay: beta2AR agonists driving receptor internalization, pilot screen, cell-based, FAP fluorogen, flow cytometry, validation set (AID 504459;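 active = percent response above 42, roughly 3 SD of non-fluorescent test compounds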;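 note: agonist-driven loss of surface beta2AR via internalization measured by FAP dye flow cytometry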); details: Am2.2-beta2AR cells, FAP surface receptor flow cytometry; at 10 µM; stronger effect = higher value
Chain of Beta-2 adrenergic receptor (Homo sapiens) (P07550 whole entry, looked up): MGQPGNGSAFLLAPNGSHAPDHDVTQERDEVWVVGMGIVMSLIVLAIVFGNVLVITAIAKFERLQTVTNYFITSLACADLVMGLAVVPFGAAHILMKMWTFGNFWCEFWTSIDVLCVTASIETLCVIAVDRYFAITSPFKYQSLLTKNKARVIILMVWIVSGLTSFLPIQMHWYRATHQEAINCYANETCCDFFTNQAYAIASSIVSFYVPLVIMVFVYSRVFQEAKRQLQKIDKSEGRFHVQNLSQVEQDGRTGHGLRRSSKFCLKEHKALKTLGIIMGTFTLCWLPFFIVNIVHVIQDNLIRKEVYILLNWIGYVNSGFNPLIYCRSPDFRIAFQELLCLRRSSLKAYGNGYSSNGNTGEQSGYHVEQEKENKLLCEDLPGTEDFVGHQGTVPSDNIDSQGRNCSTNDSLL

Chain of Integrin beta-1 (Homo sapiens) + Integrin alpha-4 (Homo sapiens) (P05556 whole entry, looked up): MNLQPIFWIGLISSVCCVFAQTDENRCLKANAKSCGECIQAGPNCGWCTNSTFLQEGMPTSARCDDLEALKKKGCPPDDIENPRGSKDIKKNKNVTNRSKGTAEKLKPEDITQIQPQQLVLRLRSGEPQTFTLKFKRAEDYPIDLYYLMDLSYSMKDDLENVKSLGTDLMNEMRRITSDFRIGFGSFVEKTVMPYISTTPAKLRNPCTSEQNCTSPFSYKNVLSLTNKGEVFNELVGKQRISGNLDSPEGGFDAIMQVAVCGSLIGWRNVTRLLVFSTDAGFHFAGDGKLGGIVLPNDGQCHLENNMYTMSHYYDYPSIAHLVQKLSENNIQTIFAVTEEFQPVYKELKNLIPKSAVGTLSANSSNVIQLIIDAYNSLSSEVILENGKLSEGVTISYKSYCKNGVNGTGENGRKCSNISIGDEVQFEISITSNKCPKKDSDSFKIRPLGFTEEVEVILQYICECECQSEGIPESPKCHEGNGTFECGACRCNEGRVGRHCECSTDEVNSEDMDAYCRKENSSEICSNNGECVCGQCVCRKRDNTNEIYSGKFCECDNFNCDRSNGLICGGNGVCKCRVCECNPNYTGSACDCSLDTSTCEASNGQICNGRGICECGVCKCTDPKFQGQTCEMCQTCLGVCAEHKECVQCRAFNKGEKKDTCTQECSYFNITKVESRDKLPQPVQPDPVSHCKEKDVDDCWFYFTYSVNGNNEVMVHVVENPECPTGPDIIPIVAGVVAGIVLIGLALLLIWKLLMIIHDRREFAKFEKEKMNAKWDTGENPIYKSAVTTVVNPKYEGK
Chain of Integrin beta-1 (Homo sapiens) + Integrin alpha-4 (Homo sapiens) (P13612 whole entry, looked up): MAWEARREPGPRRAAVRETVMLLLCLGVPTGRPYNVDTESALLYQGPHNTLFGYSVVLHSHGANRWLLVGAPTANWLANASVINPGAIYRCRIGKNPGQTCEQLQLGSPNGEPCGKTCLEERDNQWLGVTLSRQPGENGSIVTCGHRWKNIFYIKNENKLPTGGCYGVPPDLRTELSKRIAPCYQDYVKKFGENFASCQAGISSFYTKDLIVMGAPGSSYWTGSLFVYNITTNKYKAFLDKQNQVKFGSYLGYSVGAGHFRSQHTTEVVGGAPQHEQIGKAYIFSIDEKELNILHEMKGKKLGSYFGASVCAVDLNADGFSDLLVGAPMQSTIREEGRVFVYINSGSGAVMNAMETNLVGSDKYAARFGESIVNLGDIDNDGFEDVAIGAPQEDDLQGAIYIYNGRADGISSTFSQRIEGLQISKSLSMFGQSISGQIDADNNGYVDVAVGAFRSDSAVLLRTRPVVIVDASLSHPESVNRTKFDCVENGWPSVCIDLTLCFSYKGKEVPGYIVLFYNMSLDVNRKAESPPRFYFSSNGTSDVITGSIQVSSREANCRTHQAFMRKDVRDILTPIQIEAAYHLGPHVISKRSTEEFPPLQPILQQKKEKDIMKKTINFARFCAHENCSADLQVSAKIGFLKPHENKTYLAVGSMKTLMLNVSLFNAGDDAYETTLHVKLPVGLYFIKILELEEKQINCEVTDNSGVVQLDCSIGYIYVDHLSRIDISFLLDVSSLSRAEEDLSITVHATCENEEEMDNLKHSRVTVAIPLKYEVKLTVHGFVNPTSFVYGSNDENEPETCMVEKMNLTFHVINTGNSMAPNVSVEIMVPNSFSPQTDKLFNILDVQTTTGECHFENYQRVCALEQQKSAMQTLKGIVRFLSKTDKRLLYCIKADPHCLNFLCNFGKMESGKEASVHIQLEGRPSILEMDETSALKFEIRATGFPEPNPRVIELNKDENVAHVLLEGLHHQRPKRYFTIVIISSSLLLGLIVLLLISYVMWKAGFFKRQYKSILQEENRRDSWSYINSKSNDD
Chain of Beta-adrenergic receptor kinase 1 (Homo sapiens) (P25098 whole entry, looked up): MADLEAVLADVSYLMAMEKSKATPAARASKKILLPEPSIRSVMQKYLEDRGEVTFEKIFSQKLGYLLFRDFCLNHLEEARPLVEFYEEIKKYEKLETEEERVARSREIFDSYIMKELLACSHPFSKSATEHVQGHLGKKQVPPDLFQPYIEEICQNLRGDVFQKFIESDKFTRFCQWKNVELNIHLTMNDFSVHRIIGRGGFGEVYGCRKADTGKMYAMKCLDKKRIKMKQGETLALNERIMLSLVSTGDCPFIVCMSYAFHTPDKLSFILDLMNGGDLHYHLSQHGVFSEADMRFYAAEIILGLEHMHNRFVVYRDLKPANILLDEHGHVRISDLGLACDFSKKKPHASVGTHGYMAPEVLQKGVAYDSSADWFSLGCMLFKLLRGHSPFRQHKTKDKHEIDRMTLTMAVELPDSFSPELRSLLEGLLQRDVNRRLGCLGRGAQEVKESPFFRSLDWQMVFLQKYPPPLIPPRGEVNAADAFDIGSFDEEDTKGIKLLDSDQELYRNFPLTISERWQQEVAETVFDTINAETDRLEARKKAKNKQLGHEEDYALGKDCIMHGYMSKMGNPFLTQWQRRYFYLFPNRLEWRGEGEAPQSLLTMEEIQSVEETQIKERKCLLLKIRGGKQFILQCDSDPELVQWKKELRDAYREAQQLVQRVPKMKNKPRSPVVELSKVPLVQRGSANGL
Chain of ATP-binding cassette sub-family B member 6 (Homo sapiens) (Q9NP58 whole entry, looked up): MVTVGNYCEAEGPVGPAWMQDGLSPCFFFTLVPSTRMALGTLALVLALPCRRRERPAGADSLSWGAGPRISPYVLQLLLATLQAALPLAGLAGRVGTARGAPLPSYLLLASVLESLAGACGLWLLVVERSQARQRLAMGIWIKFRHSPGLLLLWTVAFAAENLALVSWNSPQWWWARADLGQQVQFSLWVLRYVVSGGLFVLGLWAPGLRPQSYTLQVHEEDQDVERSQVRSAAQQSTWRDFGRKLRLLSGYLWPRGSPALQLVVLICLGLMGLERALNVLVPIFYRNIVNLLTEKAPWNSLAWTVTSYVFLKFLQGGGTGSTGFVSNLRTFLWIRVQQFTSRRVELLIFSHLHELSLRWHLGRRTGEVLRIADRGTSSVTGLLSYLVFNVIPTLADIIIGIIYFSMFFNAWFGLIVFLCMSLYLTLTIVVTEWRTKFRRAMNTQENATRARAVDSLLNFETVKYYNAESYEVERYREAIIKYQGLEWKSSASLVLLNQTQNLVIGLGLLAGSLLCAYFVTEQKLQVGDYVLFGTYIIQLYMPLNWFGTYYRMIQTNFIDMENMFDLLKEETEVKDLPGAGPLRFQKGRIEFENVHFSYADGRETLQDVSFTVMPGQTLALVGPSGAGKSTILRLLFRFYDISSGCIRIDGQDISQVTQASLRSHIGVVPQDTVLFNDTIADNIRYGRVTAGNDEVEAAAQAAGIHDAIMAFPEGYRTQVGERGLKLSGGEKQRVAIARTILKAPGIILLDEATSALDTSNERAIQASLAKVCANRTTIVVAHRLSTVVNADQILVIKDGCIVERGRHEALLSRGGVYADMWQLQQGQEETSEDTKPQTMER
Chain of AP-2 complex subunit beta (Homo sapiens) (P63010 whole entry, looked up, the tested form may be a part, one chain of several): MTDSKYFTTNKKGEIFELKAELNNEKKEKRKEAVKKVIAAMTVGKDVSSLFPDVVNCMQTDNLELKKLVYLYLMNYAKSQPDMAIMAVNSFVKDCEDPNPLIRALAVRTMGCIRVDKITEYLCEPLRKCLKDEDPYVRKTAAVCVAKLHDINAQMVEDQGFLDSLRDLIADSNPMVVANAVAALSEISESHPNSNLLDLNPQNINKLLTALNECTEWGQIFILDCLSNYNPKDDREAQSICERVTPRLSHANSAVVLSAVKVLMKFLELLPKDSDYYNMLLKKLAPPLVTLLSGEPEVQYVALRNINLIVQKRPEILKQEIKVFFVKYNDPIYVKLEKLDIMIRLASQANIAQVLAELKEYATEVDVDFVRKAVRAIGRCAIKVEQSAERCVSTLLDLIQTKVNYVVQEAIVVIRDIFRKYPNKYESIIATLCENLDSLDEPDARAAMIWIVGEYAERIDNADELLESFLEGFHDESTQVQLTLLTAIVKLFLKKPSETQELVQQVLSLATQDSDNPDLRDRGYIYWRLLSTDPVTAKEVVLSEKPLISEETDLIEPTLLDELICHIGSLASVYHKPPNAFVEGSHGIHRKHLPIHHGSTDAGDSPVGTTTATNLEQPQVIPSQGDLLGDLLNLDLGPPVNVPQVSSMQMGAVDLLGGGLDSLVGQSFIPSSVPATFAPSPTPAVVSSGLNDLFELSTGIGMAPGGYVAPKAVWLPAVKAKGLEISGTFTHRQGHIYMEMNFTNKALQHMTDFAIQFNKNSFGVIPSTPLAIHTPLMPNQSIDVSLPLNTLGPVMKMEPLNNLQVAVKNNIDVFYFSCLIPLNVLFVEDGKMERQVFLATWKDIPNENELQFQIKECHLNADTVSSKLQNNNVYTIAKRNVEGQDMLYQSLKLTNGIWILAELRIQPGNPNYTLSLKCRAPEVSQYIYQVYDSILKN

SMILES | percent of DMSO control GFP [1] | GFP response vs DMSO [2] | percent response of DMSO control [3] | GFP response vs DMSO [4] | GFP response, % of DMSO [5] | double positive events [6] | vesicle binding response [6] | inhibition [7] | superoxide response (% of plate) [8] | aptamer binding inhibition [9] | inhibition [10] | response [11] | binding (% of control) [12] | efflux inhibition (fraction of control) [13] | inhibition [14] | differentiation response [15] | response [16]
CCOC(=O)c1oc2cc(OCC(N)=O)ccc2c(=O)c1-c1ccc(OC)c(OC)c1 | 109% (inactive) | 97.9% (inactive) | 107% (inactive) | 94.3% (inactive) | 101% (inactive) | 62.1% | 207% (inactive) | 24.9% (inactive) | 90.1% (inactive) | 1% (inactive) | 2.96% (inactive) | -0.67% (inactive) | 100% (inactive) | -0.01 (inactive) | 8% (inactive) | -18% (inactive) | –
CNC[C@H](O)c1ccc(O)c(O)c1 | 107% (inactive) | 95.9% (inactive) | 107% (inactive) | 97.4% (inactive) | 103% (inactive) | 43.9% | 162% (inactive) | -25.4% (inactive) | 108% (inactive) | – | 2.4% (inactive) | 2.95% (inactive) | 103% (inactive) | -0.24 (inactive) | 9% (inactive) | -8.27% (inactive) | –
COc1cc(C2CC(=O)NC3=C2C(=O)CC(C)(C)C3)ccc1O (stereo not given) | 99.6% (inactive) | 99.9% (inactive) | 105% (inactive) | 100% (inactive) | 103% (inactive) | 61.3% | 141% (inactive) | 11.9% (inactive) | 98.7% (inactive) | 4% (inactive) | 22.3% (inactive) | -2.29% (inactive) | 96.5% (inactive) | -0.09 (inactive) | 4% (inactive) | 0% (inactive) | –
CCOC(=O)[C@H](CCc1ccccc1)N[C@@H](C)C(=O)N1CCC[C@H]1C(=O)O | 102% (inactive) | 98.3% (inactive) | 93.1% (inactive) | 98.6% (inactive) | 96.4% (inactive) | 64.3% | 171% (inactive) | -5.64% (inactive) | – | 13% (inactive) | 61% (active) | -5.12% (inactive) | 95.3% (inactive) | 0.46 (active) | 3% (inactive) | 25.7% (inactive) | -2.62% (inactive)
Nc1ccc(N)c(C(=O)O)c1 | 100% (inactive) | 99.9% (inactive) | 110% (inactive) | 85.3% (inactive) | 90.3% (inactive) | 50% | 122% (inactive) | -3.04% (inactive) | 79% (inactive) | 92% (active) | 92.2% (active) | -0.99% (inactive) | 2.29% (active) | -0.24 (inactive) | 8% (inactive) | -5.05% (inactive) | –
CCOC(=O)c1cccc(C(=O)OCC)n1 | 102% (inactive) | 98.3% (inactive) | 100% (inactive) | 84.1% (inactive) | 95.7% (inactive) | 62.1% | 28.3% (inactive) | -2.53% (inactive) | – | 0% (inactive) | 5.21% (inactive) | -1.45% (inactive) | 103% (inactive) | 0.68 (active) | 5% (inactive) | 29.6% (inactive) | -0.16% (inactive)
O=[N+]([O-])c1cc(/C=N/n2cnnc2)ccc1N1CCCC1 | 100% (inactive) | 99.9% (inactive) | 97.9% (inactive) | 95.4% (inactive) | 101% (inactive) | 60.8% | 182% (inactive) | 10.9% (inactive) | 105% (inactive) | 6% (inactive) | 5.45% (inactive) | -0.97% (inactive) | 96.4% (inactive) | -0.43 (inactive) | 3% (inactive) | -8.27% (inactive) | –
CN(Cc1ccccc1)CC(O)COc1ccc(CNCc2cccnc2)cc1 (stereo not given) | 101% (inactive) | 102% (inactive) | 103% (inactive) | 91.3% (inactive) | 100% (inactive) | 56.7% | 211% (inactive) | -1.17% (inactive) | 93.8% (inactive) | -6% (inactive) | -7.34% (inactive) | 2.19% (inactive) | 105% (inactive) | -0.16 (inactive) | 9% (inactive) | 24% (inactive) | –
Cn1c(=O)[nH]c(=O)c2c1ncn2CCN1CCOCC1 | 103% (inactive) | 98.3% (inactive) | 96.6% (inactive) | 82.2% (inactive) | 97.3% (inactive) | 63.6% | 288% (inactive) | -3.57% (inactive) | – | -4% (inactive) | -3.3% (inactive) | 0.49% (inactive) | 102% (inactive) | 0.08 (inactive) | 16% (inactive) | 62.8% (active) | -4.41% (inactive)
CCc1cc2c(=O)c(-c3ccc(F)cc3)c(C)oc2cc1OCC(=O)O | 107% (inactive) | 98.3% (inactive) | 104% (inactive) | 88.1% (inactive) | 100% (inactive) | 70.6% | 168% (inactive) | 6.81% (inactive) | – | -3% (inactive) | -6.22% (inactive) | 0.76% (inactive) | 104% (inactive) | 0.43 (active) | -6% (inactive) | 30.5% (inactive) | -3.44% (inactive)
CCCCC/C=C\C[C@H](O)/C=C/c1cccc(C[C@H](O)CCCCO)n1 | 97.9% (inactive) | 111% (inactive) | 111% (inactive) | 75.9% (inactive) | – | 52.3% | 41.1% (active) | -3.24% (inactive) | 116% (inactive) | 1% (inactive) | -4.61% (inactive) | 1.37% (inactive) | 103% (inactive) | 0.16 (inactive) | 10% (inactive) | -2.46% (inactive) | -7.36% (inactive)
